Measurements: article PMC7862700, “An all-to-all approach to the identification of sequence-specific readers for epigenetic DNA modifications on cytosine”

Columns and labels:
Test in all cases: DAPPL (digital affinity profiling via proximity ligation, sequencing); 10 mM Tris-HCl pH 7.5, 50 mM NaCl, 1 mM DTT, 4% glycerol, room temperature, 30 min; GST-TFs on glutathione beads, 16-mer random dsDNA library, 0.1% formaldehyde crosslink after washing; high values mean tight binding
FEV = target: T1, FEV (Homo sapiens, UniProt Q99581 1-238); conditions: protein: recombinant; tags: N-terminal GST; dsDNA, one strand shown
T1 sequence: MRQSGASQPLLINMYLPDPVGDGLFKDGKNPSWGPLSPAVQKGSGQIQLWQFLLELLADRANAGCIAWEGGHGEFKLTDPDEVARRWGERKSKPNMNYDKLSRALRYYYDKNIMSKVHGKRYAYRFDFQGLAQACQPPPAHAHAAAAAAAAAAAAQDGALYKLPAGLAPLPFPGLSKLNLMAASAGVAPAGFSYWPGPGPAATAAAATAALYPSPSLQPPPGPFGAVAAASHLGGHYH
Outline: (§1)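 A tag-only sample was pooled with DNA-barcoded human transcription factors that had been expressed in yeast as GST fusions and captured on glutathione beads. The pools were incubated for 30 min at room temperature with 200 nmole of a random double-stranded 16-mer DNA library in Tris/NaCl/DTT/glycerol buffer, then washed, crosslinked with 0.1% formaldehyde, proximity-ligated (BsaI/T4 ligase, 1 h, 37 °C), PCR-amplified and sequenced on an Illumina NextSeq500. Binding signal is each hexamer's read frequency for a factor divided by its frequency for the tag-only sample.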

ETV5 = ETV5 (Homo sapiens, UniProt P41161 1-510); conditions: protein: recombinant; tags: N-terminal GST; dsDNA, one strand shown
ETV5, sequence (P41161 whole entry): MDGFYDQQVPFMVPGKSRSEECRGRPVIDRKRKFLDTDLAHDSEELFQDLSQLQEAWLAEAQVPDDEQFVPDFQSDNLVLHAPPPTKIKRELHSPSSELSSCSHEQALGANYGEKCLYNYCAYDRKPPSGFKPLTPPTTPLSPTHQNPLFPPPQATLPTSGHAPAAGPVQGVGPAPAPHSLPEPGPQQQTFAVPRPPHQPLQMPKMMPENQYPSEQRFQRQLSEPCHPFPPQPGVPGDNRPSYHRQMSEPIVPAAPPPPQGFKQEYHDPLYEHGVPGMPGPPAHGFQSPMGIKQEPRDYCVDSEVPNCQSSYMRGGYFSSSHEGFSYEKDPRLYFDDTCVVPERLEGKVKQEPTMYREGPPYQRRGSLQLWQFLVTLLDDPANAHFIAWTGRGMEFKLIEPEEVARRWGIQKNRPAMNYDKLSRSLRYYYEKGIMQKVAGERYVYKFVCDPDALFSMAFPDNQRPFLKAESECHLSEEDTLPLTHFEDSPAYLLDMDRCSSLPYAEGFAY
Outline: as §1

HSF1 = HSF1 (Homo sapiens, UniProt Q00613 1-529); conditions: protein: recombinant; tags: N-terminal GST; chain copies: 3; dsDNA, one strand shown
HSF1, sequence (Q00613 whole entry): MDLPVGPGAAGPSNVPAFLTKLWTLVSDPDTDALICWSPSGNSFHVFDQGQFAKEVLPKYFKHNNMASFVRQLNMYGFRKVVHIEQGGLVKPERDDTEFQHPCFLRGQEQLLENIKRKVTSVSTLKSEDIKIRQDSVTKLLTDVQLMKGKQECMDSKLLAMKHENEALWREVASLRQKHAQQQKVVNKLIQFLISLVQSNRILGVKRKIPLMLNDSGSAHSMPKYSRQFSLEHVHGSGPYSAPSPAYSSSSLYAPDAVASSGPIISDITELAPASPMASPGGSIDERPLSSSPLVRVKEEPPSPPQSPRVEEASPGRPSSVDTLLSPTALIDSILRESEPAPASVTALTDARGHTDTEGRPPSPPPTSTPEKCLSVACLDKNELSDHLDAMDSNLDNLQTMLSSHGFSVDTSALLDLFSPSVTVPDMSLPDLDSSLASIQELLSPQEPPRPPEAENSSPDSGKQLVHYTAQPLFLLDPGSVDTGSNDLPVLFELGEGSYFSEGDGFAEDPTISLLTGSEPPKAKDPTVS
Outline: as §1

SPIC = target: T2, SPIC (Homo sapiens, UniProt Q8N5J4 1-248); conditions: protein: recombinant; tags: N-terminal GST; dsDNA, one strand shown
T2 sequence: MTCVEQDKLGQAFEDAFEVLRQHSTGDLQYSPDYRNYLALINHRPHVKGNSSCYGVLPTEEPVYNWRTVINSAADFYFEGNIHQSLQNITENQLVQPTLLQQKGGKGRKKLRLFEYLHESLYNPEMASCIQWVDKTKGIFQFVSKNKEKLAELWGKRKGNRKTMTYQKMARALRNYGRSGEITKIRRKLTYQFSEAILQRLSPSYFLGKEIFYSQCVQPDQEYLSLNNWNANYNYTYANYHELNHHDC
Outline: as §1

ELF4 = ELF4 (Homo sapiens, UniProt Q99607 1-663); conditions: protein: recombinant; tags: N-terminal GST; dsDNA, one strand shown
ELF4, sequence (Q99607 whole entry): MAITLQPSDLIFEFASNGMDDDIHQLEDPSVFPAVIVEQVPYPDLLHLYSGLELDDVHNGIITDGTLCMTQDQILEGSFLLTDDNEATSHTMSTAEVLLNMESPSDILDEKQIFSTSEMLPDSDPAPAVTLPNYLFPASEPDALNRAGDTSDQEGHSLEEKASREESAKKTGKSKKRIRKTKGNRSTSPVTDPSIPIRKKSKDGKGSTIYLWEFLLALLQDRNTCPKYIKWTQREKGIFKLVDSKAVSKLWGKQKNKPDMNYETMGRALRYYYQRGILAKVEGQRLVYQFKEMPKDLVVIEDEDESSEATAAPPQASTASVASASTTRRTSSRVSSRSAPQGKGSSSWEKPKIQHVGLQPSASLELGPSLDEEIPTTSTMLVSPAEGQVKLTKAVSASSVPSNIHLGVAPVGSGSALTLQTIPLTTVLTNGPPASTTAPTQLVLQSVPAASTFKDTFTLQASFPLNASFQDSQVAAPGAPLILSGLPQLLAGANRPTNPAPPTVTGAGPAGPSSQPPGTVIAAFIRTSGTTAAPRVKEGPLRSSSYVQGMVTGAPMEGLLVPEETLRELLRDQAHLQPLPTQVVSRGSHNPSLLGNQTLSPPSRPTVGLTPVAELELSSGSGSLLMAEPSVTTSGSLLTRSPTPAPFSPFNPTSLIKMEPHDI
Outline: as §1

ELK4 = target: T3, ELK4 (Homo sapiens, UniProt P28324-2 1-405); conditions: protein: recombinant; tags: N-terminal GST; dsDNA, one strand shown
T3 sequence: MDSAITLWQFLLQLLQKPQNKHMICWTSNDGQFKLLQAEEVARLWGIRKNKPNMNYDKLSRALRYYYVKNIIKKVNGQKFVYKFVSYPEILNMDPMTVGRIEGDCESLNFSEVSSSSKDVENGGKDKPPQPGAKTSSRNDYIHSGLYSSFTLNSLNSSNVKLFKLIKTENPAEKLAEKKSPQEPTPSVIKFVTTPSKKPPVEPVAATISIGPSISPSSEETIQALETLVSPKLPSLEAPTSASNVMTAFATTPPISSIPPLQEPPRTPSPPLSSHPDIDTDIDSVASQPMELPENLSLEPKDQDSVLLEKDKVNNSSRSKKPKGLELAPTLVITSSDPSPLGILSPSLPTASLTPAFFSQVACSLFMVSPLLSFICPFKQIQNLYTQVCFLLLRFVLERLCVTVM
Outline: as §1

ETV2 = target: T4, ETV2 (Homo sapiens, UniProt O00321 1-342); conditions: protein: recombinant; tags: N-terminal GST; dsDNA, one strand shown
T4 sequence: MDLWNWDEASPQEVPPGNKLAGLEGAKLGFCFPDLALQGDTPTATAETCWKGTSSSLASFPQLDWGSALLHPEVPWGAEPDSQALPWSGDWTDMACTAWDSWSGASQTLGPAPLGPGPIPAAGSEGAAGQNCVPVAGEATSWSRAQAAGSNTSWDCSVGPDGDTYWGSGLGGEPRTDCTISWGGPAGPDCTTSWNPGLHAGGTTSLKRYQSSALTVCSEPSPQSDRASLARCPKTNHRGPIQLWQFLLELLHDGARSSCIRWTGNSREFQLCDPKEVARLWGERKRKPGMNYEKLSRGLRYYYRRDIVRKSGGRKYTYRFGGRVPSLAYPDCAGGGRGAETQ
Outline: as §1

ELF3 = target: T5, ELF3 (Homo sapiens, UniProt P78545 1-371); conditions: protein: recombinant; tags: N-terminal GST; dsDNA, one strand shown
T5 sequence: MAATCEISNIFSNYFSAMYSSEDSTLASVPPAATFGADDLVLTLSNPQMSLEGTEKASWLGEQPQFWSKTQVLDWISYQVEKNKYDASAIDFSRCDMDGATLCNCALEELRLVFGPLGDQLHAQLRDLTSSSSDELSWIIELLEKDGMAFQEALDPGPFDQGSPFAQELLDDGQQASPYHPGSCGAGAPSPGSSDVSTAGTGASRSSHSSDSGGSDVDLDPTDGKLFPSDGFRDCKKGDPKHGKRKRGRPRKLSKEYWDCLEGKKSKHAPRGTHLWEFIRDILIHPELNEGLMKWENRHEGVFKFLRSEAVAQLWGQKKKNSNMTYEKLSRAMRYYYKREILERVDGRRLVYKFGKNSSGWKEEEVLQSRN
Outline: as §1

CRX = CRX (Homo sapiens, UniProt O43186 1-299); conditions: protein: recombinant; tags: N-terminal GST; dsDNA, one strand shown
CRX, sequence (O43186 whole entry): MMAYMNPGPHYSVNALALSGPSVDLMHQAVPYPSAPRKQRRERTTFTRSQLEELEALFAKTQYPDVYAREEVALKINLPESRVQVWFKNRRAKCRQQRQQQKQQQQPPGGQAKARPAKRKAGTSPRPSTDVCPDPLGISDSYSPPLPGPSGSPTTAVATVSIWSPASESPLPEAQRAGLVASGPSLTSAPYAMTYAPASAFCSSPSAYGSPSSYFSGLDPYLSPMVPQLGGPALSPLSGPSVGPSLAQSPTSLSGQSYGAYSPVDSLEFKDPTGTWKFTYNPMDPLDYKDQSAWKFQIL
Outline: as §1

ETV1 = ETV1 (Homo sapiens, UniProt P50549 1-477); conditions: protein: recombinant; tags: N-terminal GST; dsDNA, one strand shown
ETV1, sequence (P50549 whole entry): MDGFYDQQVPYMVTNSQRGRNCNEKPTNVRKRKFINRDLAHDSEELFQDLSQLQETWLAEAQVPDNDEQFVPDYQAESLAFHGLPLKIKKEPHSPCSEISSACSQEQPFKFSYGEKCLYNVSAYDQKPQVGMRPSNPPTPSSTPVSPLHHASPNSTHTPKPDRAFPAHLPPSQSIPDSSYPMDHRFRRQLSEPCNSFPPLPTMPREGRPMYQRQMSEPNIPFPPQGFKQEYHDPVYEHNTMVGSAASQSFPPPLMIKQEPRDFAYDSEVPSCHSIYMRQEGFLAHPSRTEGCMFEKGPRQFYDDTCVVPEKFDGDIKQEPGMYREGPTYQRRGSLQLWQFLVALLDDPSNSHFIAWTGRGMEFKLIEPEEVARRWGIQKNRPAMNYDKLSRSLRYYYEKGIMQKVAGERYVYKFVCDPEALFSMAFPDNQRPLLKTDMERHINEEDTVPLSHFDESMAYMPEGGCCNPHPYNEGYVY
Outline: as §1

TTTTCA
binding signal (FEV): 1.17 fold enrichment (6-mer frequency, TF over GST control) | binding signal (ETV5): 1.2 fold enrichment (6-mer frequency, TF over GST control) | binding signal (HSF1): 1.14 fold enrichment (6-mer frequency, TF over GST control) | binding signal (SPIC): 1.22 fold enrichment (6-mer frequency, TF over GST control) | binding signal (ELF4): 1.27 fold enrichment (6-mer frequency, TF over GST control) | binding signal (ELK4): 1.2 fold enrichment (6-mer frequency, TF over GST control) | binding signal (ETV2): 1.24 fold enrichment (6-mer frequency, TF over GST control) | binding signal (ELF3): 1.31 fold enrichment (6-mer frequency, TF over GST control) | binding signal (CRX): 1.28 fold enrichment (6-mer frequency, TF over GST control) | binding signal (ETV1): 1.22 fold enrichment (6-mer frequency, TF over GST control)
